Common to all, as to assay: DAPPL (digital affinity profiling via proximity ligation, sequencing); 10 mM Tris-HCl pH 7.5, 50 mM NaCl, 1 mM DTT, 4% glycerol, room temperature, 30 min; GST-TFs on glutathione beads, 16-mer random dsDNA library, 0.1% formaldehyde crosslink after washing; high values mean tight binding
The target of assay [1] is T1, FLI1 (Homo sapiens, UniProt Q01543 1-452).
T1 sequence: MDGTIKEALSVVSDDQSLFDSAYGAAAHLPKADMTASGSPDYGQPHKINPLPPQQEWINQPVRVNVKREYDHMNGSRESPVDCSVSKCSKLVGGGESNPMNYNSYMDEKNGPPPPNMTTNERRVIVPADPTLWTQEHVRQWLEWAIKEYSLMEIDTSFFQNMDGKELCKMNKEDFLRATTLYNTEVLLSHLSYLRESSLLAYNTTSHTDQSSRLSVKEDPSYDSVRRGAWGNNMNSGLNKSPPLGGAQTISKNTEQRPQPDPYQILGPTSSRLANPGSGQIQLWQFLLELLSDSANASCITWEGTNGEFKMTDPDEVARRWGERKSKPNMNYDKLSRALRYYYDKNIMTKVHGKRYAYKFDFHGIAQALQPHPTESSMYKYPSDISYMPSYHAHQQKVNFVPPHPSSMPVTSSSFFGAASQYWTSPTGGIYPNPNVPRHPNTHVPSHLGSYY
The conditions noted are these: protein: recombinant; tags: N-terminal GST; dsDNA, one strand shown. The gist of the method: (§1)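 Pools were built from human transcription factors expressed in yeast as GST fusions, captured on glutathione beads and DNA-barcoded, along with a tag-only sample. Incubation with 200 nmole of a 16-mer random double-stranded DNA library lasted 30 min at room temperature in Tris/NaCl/DTT/glycerol buffer, and was followed by washing, 0.1% formaldehyde crosslinking, proximity ligation, PCR amplification and Illumina NextSeq500 sequencing. Binding signal is the quotient of each hexamer's read frequency for a factor and its frequency for the tag-only sample.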

In assay [2] the target is T2, ELK1 (Homo sapiens, UniProt P19419 1-428).
T2 sequence: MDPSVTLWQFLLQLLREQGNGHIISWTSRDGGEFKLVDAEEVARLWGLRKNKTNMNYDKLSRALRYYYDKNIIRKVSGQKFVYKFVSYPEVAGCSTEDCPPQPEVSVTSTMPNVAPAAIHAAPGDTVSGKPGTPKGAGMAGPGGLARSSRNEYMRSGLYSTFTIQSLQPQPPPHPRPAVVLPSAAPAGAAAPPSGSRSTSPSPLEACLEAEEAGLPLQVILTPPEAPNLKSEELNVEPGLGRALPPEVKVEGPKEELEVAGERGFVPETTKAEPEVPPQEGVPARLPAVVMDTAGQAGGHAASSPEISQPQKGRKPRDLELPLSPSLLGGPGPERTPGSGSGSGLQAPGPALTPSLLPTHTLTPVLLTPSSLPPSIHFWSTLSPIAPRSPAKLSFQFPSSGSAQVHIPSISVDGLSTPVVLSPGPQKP
The conditions noted are these: protein: recombinant; tags: N-terminal GST; dsDNA, one strand shown. The method, boiled down:
as §1

The target in assay [3] is T3, GABPA (Homo sapiens, UniProt Q06546 1-454).
T3 sequence: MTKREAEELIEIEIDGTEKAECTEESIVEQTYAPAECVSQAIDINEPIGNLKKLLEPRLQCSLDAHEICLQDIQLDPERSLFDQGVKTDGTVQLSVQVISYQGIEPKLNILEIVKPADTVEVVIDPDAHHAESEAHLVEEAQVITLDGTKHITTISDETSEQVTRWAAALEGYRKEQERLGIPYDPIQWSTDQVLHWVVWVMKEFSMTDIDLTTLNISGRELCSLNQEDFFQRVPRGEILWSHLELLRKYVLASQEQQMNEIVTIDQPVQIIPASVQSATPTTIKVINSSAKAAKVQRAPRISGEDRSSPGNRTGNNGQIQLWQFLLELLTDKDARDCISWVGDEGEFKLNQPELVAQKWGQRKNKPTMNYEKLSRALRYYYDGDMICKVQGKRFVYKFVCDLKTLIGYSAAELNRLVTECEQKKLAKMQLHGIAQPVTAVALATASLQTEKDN
The conditions noted are these: protein: recombinant; tags: N-terminal GST; dsDNA, one strand shown. The method, boiled down: as §1

Assay [4] deals with T4, ERG (Homo sapiens, UniProt P11308 1-479).
T4 sequence: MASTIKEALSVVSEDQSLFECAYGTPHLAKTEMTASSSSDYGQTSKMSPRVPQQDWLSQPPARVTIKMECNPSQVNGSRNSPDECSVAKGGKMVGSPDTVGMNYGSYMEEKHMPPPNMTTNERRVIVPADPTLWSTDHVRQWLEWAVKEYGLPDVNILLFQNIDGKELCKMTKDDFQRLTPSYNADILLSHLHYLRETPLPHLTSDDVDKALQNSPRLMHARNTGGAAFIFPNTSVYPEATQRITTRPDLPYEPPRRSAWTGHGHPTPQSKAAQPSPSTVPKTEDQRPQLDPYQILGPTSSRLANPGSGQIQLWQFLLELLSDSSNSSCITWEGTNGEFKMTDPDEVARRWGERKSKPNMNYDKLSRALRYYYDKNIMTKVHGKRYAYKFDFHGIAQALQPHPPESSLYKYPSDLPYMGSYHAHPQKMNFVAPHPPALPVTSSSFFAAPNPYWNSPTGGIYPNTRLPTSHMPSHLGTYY
To be noted: protein: recombinant; tags: N-terminal GST; dsDNA, one strand shown. The gist of the method: as §1

Assay [5] deals with ELF1 (Homo sapiens, UniProt P32519 1-619). To be noted: protein: recombinant; tags: N-terminal GST; dsDNA, one strand shown. The method, boiled down: as §1
For assay [6], the target named is T5, EHF (Homo sapiens, UniProt Q9NZC4 1-300).
T5 sequence: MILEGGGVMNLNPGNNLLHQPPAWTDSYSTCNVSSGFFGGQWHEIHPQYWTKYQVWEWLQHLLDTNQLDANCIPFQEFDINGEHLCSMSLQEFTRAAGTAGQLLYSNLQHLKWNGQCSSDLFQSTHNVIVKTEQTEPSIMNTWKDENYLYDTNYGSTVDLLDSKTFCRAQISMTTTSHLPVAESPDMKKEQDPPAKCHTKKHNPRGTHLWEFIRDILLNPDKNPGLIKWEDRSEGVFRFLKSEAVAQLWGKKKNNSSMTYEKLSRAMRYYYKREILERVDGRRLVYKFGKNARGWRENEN
To be noted: protein: recombinant; tags: N-terminal GST; dsDNA, one strand shown. The method, boiled down:
as §1

Assay [7] concerns the target SPI1 (Homo sapiens, UniProt P17947 1-270). The conditions noted are these: protein: recombinant; tags: N-terminal GST; dsDNA, one strand shown. The method, boiled down: as §1
Assay [8] concerns the target SPIB (Homo sapiens, UniProt Q01892 1-262). The conditions noted are these: protein: recombinant; tags: N-terminal GST; dsDNA, one strand shown. The method, boiled down: as §1
Assay [9] has as its target T6, ELK3 (Homo sapiens, UniProt P41970 1-407).
T6 sequence: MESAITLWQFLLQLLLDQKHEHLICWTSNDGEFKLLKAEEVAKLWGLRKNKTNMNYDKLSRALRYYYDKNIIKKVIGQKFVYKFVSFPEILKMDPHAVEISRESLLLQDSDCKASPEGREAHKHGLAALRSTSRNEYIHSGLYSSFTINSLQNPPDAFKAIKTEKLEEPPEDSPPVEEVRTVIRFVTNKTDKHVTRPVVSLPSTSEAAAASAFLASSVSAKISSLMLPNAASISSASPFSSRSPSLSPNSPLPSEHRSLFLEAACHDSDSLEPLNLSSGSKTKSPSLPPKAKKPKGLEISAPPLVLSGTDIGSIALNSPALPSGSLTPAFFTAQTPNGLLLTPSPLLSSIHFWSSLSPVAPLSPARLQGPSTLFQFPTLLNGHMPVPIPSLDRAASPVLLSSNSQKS
The conditions noted are these: protein: recombinant; tags: N-terminal GST; dsDNA, one strand shown. The method, boiled down:
as §1

Assay [10] has as its target T7, FEV (Homo sapiens, UniProt Q99581 1-238).
T7 sequence: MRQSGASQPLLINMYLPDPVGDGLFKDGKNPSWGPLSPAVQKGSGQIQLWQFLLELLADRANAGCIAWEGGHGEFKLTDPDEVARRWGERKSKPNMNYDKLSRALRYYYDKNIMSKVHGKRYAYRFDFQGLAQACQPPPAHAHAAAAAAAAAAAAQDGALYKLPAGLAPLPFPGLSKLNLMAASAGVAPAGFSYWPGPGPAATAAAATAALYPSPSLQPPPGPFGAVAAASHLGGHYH
The conditions noted are these: protein: recombinant; tags: N-terminal GST; dsDNA, one strand shown. The method, boiled down:
as §1

Assay [11] concerns the target ETV5 (Homo sapiens, UniProt P41161 1-510). The conditions noted are these: protein: recombinant; tags: N-terminal GST; dsDNA, one strand shown. The method, boiled down:
as §1

Assay [12] deals with HSF1 (Homo sapiens, UniProt Q00613 1-529). The conditions noted are these: protein: recombinant; tags: N-terminal GST; chain copies: 3; dsDNA, one strand shown. The gist of the method: as §1
Assay [13] concerns the target T8, SPIC (Homo sapiens, UniProt Q8N5J4 1-248).
T8 sequence: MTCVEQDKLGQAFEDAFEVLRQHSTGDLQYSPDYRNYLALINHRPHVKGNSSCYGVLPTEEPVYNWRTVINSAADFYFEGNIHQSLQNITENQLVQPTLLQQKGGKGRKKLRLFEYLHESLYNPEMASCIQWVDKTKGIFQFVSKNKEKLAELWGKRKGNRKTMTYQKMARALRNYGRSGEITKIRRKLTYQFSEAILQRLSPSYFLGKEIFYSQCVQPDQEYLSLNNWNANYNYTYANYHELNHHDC
To be noted: protein: recombinant; tags: N-terminal GST; dsDNA, one strand shown. The gist of the method:
as §1

The target in assay [14] is ELF4 (Homo sapiens, UniProt Q99607 1-663). The conditions noted are these: protein: recombinant; tags: N-terminal GST; dsDNA, one strand shown. The gist of the method: as §1
For assay [15], the target named is T9, ELK4 (Homo sapiens, UniProt P28324-2 1-405).
T9 sequence: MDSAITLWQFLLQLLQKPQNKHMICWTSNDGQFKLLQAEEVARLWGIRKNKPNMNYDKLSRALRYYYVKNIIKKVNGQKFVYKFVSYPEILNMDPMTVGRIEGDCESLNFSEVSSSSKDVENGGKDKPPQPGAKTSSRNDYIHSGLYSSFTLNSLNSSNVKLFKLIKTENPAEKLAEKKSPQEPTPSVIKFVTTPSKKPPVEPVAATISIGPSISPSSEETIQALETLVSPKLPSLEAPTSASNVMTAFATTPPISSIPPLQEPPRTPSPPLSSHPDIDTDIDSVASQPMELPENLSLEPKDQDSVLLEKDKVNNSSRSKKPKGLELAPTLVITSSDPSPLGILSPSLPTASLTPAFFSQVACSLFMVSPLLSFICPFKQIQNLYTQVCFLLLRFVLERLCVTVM
To be noted: protein: recombinant; tags: N-terminal GST; dsDNA, one strand shown. The gist of the method:
as §1

Assay [16] deals with T10, ETV2 (Homo sapiens, UniProt O00321 1-342).
T10 sequence: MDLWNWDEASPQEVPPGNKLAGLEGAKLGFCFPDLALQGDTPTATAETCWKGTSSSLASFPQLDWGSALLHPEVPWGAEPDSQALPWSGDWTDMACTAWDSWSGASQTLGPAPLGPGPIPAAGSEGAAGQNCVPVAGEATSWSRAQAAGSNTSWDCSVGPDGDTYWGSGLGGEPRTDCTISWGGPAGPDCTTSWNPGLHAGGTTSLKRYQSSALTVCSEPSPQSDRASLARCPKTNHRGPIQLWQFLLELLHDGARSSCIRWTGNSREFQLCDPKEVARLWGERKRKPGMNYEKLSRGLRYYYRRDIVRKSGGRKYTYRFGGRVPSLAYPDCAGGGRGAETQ
The conditions noted are these: protein: recombinant; tags: N-terminal GST; dsDNA, one strand shown. The method, boiled down: as §1

Assay [17] concerns the target T11, ELF3 (Homo sapiens, UniProt P78545 1-371).
T11 sequence: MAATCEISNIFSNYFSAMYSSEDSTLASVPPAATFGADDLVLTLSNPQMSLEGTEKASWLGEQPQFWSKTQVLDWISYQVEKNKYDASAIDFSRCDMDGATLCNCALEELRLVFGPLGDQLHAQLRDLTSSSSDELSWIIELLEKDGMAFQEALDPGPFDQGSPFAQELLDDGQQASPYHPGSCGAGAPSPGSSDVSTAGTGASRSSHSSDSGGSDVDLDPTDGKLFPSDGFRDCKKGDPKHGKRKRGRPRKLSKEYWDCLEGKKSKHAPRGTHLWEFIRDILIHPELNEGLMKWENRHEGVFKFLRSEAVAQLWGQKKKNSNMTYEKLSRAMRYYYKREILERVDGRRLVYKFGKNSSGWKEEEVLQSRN
The conditions noted are these: protein: recombinant; tags: N-terminal GST; dsDNA, one strand shown. The gist of the method: as §1

In assay [18] the target is CRX (Homo sapiens, UniProt O43186 1-299). To be noted: protein: recombinant; tags: N-terminal GST; dsDNA, one strand shown. The method, boiled down:
as §1

In assay [19] the target is ETV1 (Homo sapiens, UniProt P50549 1-477). The conditions noted are these: protein: recombinant; tags: N-terminal GST; dsDNA, one strand shown. The gist of the method: as §1

Here are results for one sequence from PMC7862700, “An all-to-all approach to the identification of sequence-specific readers for epigenetic DNA modifications on cytosine”.

Chain of ETV5 (P41161 whole entry): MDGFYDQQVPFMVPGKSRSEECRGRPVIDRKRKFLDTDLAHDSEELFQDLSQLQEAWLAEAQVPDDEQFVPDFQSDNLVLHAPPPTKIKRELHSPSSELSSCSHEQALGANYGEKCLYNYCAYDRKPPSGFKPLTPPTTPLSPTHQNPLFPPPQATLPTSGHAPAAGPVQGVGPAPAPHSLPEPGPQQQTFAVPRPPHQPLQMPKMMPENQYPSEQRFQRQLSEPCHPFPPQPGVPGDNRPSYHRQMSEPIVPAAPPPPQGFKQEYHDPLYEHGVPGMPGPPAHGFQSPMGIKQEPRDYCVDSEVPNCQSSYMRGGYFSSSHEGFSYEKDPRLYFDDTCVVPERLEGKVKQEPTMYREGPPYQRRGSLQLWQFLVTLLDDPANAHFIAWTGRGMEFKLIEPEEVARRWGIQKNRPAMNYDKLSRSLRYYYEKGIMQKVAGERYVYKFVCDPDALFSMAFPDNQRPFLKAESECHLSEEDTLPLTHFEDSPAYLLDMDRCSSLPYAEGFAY
Chain of ETV1 (P50549 whole entry): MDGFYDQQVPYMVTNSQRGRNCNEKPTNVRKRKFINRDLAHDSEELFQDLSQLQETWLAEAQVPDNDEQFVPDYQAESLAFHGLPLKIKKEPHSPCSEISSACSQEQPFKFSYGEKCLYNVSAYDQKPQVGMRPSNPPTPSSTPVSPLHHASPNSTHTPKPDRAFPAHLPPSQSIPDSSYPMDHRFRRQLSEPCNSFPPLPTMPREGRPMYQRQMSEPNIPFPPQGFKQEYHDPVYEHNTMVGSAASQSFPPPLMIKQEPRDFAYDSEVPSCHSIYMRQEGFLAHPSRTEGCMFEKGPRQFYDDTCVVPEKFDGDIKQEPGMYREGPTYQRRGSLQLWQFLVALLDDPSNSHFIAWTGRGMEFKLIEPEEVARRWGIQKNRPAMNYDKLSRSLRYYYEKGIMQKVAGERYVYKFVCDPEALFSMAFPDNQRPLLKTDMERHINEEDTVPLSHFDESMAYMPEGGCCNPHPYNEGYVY
Chain of ELF4 (Q99607 whole entry): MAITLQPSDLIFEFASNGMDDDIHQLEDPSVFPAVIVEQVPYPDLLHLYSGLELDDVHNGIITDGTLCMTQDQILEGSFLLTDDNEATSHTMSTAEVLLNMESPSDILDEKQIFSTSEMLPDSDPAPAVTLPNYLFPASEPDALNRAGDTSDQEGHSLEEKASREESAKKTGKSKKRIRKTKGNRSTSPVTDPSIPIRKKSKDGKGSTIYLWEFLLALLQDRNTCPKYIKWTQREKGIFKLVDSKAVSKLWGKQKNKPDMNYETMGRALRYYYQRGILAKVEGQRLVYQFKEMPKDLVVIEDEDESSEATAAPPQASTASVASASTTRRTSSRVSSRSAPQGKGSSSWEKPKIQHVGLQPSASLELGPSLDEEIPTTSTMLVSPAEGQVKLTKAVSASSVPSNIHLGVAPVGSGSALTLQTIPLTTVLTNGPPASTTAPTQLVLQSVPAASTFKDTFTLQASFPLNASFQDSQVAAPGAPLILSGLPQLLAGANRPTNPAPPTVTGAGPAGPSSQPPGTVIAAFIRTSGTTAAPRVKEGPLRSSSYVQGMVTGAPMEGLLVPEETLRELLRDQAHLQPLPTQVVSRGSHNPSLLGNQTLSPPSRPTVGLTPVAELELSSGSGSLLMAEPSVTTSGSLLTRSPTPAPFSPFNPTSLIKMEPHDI
Chain of SPIB (Q01892 whole entry): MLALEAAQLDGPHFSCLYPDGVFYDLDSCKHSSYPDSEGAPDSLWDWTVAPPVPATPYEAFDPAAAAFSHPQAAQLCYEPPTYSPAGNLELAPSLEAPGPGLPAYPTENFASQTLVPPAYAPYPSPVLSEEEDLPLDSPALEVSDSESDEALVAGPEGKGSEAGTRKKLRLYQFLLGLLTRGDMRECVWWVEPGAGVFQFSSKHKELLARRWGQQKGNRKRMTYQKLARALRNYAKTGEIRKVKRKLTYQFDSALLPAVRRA
Chain of CRX (O43186 whole entry): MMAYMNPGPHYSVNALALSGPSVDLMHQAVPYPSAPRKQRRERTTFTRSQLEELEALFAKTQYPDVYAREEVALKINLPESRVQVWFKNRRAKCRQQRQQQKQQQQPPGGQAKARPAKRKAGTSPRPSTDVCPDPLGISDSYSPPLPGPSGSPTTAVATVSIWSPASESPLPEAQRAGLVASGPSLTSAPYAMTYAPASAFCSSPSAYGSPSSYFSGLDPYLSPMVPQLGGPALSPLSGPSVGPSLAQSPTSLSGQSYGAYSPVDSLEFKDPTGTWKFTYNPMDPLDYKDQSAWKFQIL
Chain of HSF1 (Q00613 whole entry): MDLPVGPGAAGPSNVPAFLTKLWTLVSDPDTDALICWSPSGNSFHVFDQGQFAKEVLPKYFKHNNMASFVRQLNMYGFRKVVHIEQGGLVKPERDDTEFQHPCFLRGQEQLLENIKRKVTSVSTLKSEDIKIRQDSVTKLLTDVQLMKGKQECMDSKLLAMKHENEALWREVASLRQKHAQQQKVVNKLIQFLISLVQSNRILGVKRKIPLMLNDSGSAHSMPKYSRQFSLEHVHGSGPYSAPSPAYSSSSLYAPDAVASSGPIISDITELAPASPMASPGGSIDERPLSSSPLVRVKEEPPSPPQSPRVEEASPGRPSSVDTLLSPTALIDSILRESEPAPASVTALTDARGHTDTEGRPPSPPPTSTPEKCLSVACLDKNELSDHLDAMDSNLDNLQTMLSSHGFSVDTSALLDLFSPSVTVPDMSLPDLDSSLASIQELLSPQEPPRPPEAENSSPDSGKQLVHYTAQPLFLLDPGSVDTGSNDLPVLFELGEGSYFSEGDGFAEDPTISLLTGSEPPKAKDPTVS
Chain of ELF1 (P32519 whole entry): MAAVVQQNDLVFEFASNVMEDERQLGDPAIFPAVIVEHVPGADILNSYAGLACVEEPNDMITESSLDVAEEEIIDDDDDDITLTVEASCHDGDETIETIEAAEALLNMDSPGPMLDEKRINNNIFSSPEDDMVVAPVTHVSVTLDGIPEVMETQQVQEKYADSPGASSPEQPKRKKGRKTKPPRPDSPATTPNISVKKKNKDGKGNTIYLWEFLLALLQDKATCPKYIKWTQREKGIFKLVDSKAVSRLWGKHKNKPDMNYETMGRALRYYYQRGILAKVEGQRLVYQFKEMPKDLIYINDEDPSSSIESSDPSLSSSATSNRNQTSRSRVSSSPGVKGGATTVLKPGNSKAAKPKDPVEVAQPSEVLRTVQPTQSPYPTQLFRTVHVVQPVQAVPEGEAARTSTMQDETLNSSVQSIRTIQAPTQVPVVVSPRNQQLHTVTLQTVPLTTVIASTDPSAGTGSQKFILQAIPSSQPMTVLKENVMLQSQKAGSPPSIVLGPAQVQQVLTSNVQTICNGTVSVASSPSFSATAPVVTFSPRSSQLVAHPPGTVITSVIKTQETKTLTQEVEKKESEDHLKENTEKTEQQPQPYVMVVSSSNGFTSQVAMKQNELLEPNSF

Take CGACTA: the binding signal in [1] is 1.24 fold enrichment (6-mer frequency, TF over GST control); in [2] it was 1.31 fold enrichment (6-mer frequency, TF over GST control); in assay [3], 1.5 fold enrichment (6-mer frequency, TF over GST control); in [4], 1.28 fold enrichment (6-mer frequency, TF over GST control); in assay [5], 1.31 fold enrichment (6-mer frequency, TF over GST control); in assay [6], 1.31 fold enrichment (6-mer frequency, TF over GST control). The binding signal was 1.29 fold enrichment (6-mer frequency, TF over GST control) in assay [7]; 1.32 fold enrichment (6-mer frequency, TF over GST control) in assay [8]; 1.3 fold enrichment (6-mer frequency, TF over GST control) in assay [9]; 1.31 fold enrichment (6-mer frequency, TF over GST control) in [10]; 1.25 fold enrichment (6-mer frequency, TF over GST control) in assay [11]; 1.52 fold enrichment (6-mer frequency, TF over GST control) in [12]. The binding signal in assay [13] was 1.47 fold enrichment (6-mer frequency, TF over GST control); in assay [14], 1.48 fold enrichment (6-mer frequency, TF over GST control); in [15], 1.58 fold enrichment (6-mer frequency, TF over GST control); in assay [16] it was 1.49 fold enrichment (6-mer frequency, TF over GST control); in [17], 1.41 fold enrichment (6-mer frequency, TF over GST control); in [18], 1.52 fold enrichment (6-mer frequency, TF over GST control). Also, in [19], the binding signal was 1.4 fold enrichment (6-mer frequency, TF over GST control).
